# Source: PubChem (National Center for Advancing Translational Sciences (NCATS))
# An excerpt weighted towards active compounds, which were near 9.2% of everything screened.
# ELG1 genotoxic = inducers of genotoxicity in HEK293T ELG1-luciferase cells. HEK293T ELG1-luciferase reporter, luminescence, 16 h. Potency, µM (titrated, usually from 46 µM), without a hit: at the top dose activity change, positive = activation, hits mostly activators. 330,000 compounds, 1.3% hits; further: % of control where 0% means no effect; nearly all actives have a fitted effect of over 60% in size
#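 16 hr compound incubation (37 °C, 5% CO2) of HEK293T cells carrying luciferase-tagged ELG1; luciferase then measured by ONE-Glo luminescence after 30 min at RT.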
# Rab9 promoter act = activates the Rab9 promoter; Huh7 Rab9 promoter-luciferase reporter, luminescence, 24 h; Potency, µM (top dose mostly 9.22 µM), for inactives: at the highest dose activation, negative = inhibition, actives largely listed as activators; 320,000 compounds, 2.8% hits; further: % of control where 0% means no effect; nearly all actives have a fitted effect of over 60% in size
#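 Steps: seed 1500 Huh7 Rab9-luc cells per well, rest 2 h at 37 °C; add compound in DMSO; incubate 24 h; add luciferase reagent, 10 min ambient; read luminescence.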
# ELG1 DNA repair = blocks ELG1-dependent DNA repair in HEK293T cells; Potency, µM (titrated, usually from 46.1 µM), without a hit: top-dose activity change, negative = inhibition, hits mostly inhibitors; 330,000 compounds, 2.3% hits; HEK293T ELG1-luciferase reporter, luminescence, 16 h; DNA damage induced by 5-fluorouridine; further: on the % scale 0 is the no-effect control and ±100 the full control effect; nearly all actives have a fitted effect of over 55% in size
#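 Reporter activity after DNA damage by 5-fluorouridine is monitored. Compound-treated cells incubate 16 hr at 37 °C, then ONE-Glo is added for 30 min before luminescence reading.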
# FLuc counter = counter-screen for miR-21 project: firefly luciferase inhibitors or activators. Potency, µM (top dose mostly 57.5 µM), without a hit: top-dose activity change, negative = inhibition, most hits filed as inhibitors. 360,000 compounds, 6.9% hits. purified FLuc, Km substrates, luminescence inhibition. P08659;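 further: plate controls were vehicle for no effect and reference inhibitor for full effect; nearly all actives have a fitted effect of over 55% in size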
# Target sequence (P08659 whole entry, looked up): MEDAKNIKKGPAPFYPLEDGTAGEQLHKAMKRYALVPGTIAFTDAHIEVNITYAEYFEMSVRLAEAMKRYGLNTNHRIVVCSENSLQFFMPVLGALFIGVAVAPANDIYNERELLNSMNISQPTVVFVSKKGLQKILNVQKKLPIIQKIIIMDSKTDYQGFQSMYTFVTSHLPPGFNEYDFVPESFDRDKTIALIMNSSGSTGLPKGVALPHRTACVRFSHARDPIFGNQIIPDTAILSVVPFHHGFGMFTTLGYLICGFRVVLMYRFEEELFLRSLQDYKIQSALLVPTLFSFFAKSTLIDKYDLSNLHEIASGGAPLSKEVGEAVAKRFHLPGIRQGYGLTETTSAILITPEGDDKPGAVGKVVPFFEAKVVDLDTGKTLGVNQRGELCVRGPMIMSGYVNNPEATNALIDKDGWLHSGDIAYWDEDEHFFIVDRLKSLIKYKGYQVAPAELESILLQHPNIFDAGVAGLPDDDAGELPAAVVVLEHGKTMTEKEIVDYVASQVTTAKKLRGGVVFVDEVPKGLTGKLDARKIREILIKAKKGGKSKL
#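 Biochemical qHTS of compounds, final roughly 60 µM downward over six points, against 10 nM purified firefly luciferase using Km concentrations of substrates (10 uM D-luciferin, 10 uM ATP) in Tris acetate pH 7.5 buffer; luminescence output.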
# NPC1 prom act = activators of NPC1 promoter | 320,000 compounds, 2.4% hits | Potency, µM (titrated, usually from 9.22 µM), for the others: at the highest dose activation, hits mostly activators | Huh7 NPC1 promoter luciferase reporter, 24 h | AID 485313; further: % of control where 0% means no effect; nearly all actives have a fitted effect of over 60% in size
#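 Luminescence from an NPC1 promoter-driven luciferase reporter in stably transfected Huh7 cells was measured after 24 h compound treatment at 37 °C, followed by 10 min ambient incubation with luciferase detection reagent.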
# SMN2 splice enh = increases expression of the SMN2 splice variant; Potency, µM (top dose mostly 46.1 µM), inactives show at the top dose activity change, positive = activation, actives largely listed as activators; AID 1458; HEK293 SMN2-luciferase splicing reporter, luminescence, 30-36 h; 210,000 compounds, 2.8% hits; further: % of control where 0% means no effect; nearly all actives have a fitted effect of over 55% in size
#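 qHTS luciferase splicing reporter: luminescence rises when SMN2 exon 7 is included in transfected HEK293 cells. Compound exposure lasted 30-36 h at 37C, with 4.5 mM final sodium butyrate as control, followed by a ONE-Glo read.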
# * hit, by the source's call; ? = inconclusive; . = no result shown; [ ] = another dose, or the depositor's remark. The call rests on the fitted dose curve; in most records, active means well fitted curve in the direction sought with a large enough effect; inconclusive means small, poorly fitted or top-dose-only effect, or another doubt; inactive means no such curve, though single readings can be large; an effect the other way counts as inactive or inconclusive. Potency means the concentration at half of the fitted maximal effect.
SMILES,ELG1 genotoxic,Rab9 promoter act,ELG1 DNA repair,FLuc counter,NPC1 prom act,SMN2 splice enh
COc1ccccc1COC(=O)N/C=C/c1ccco1,10%,?,4%,15µM*,?,?
O=C(NCc1ccccn1)c1ccc(Cl)c(S(=O)(=O)N2CCOCC2)c1,-1%,5%,8%,3%,-4%,.
C#CCOc1ccc(/C=C2/C(=O)N(c3cccc(C(=O)O)c3)N=C2C)cc1OC,10%,-1%,?,12µM*,-1%,.
O=C(NC1CCc2ccccc21)c1cc(COc2cncc(Cl)c2)on1 (centres undefined),0%,?,19%,?,29%,.
COc1ccc(C(CNC(=O)COc2cc(C)cc(C)c2)N2CCOCC2)cc1 (centres undefined),.,.,.,-7%,.,.
Cc1cc(C(=O)NC2Cc3ccccc3C2)c(C)o1,?,3.2µM*,?,21µM*,2.5µM*,.
Cc1cccc(C(=O)c2c(N)sc3c2CCC(C)C3)c1 (centres undefined),?,?,?,21µM*,?,.
CCc1ccc(-c2cn3c(n2)sc2cc(C(=O)NCCc4ccc(OC)cc4OC)ccc23)cc1,.,.,.,5%,.,.
CSc1nc2ccc(NC(=O)NC(=O)c3c(F)cccc3F)cc2s1,6%,?,14%,-19%,?,.
CCOc1ccc(N(CC)C(=O)CSc2n[nH]c(-c3ccccc3)n2)cc1,.,.,.,-19%,.,.
C=C1C=C(C(F)F)n2ncc(C(=O)NCc3ccccc3Cl)c2N1,.,.,.,-1%,.,.
FC(F)(F)c1cccc(-c2nc3nc(Cl)c(Cl)nc3[nH]2)c1,14%,?,?,4.3µM*,?,-31%[9.22 µM]
O=C(NCc1ccco1)c1ccc(-c2ccc(Cl)cc2)o1,3%,25%,?,15µM*,18%,-10%
COc1ccc(NC(=O)C2CCC2)cc1S(=O)(=O)N1CCOCC1,-1%,-3%,15%,3%,-2%,.
Nc1ccc(Oc2ccc3c(c2)OCO3)cc1,-8%,9%,14%,0%,15%,6%
Cc1ccc(CS/C(Nc2ccccc2C)=C(\C#N)C(=O)NCc2ccco2)c(C)c1,-7%,1%,15µM*,-2%,-3%,-23%
S=c1[nH]c2cc3ccccc3cc2[nH]1,?,3%,?,4.8µM*,14%,.
CC1CCN(C2=NC(=O)/C(=C/c3cn(-c4ccccc4)nc3-c3cccc(S(=O)(=O)N(C)C)c3)S2)CC1,1%,?,5.2µM*,2.7µM*,23%,-2%
CCC(=O)Nc1ccc(-c2nc3ccccc3c(=O)o2)cc1,-11%,4%,1%,1.3µM*,-1%,-5%
O=C(NC(=S)Nc1ccc2[nH]ncc2c1)c1ccccc1,15%,?,?,?,?,22%
Oc1ccc(N=Nc2n[nH]c(-c3ccccc3)n2)cc1,8.2µM*,1µM*,?,3.8µM*,1.6µM*,?
CCOC(=O)c1cc(CC)sc1NC(=O)c1cc(OCC)c(OCC)c(OCC)c1,-2%,-4%,-7%,3%,-1%,-18%
CCNS(=O)(=O)c1ccc(NC(=O)Nc2ccccc2OC)cc1,8%,-1%,?,17µM*,2%,.
COCCNc1oc(-c2ccccc2Cl)nc1C#N,2%,9%,?,19µM*,17%,0%
COc1cc(NC(=O)N2CCSc3ccccc32)cc(OC)c1OC,.,.,.,-8%,.,.
SMILES,ELG1 genotoxic,Rab9 promoter act,ELG1 DNA repair,FLuc counter,NPC1 prom act,SMN2 splice enh
CC(=O)N1CCN(c2ccccc2NC(=O)c2cc3ccccc3o2)CC1,-8%,13%,15µM*,-17%,15%,.
Cc1cc(Nc2cccc(O)c2)c2cccc(Br)c2n1,.,.,.,?,.,1%
O=C(NCc1ccc2c(c1)OCO2)c1ccccn1,13%,17%,?,-13%,13%,13%
COc1ccccc1NC(=O)COc1ccc2c(c1)OCO2,?,-39%,?,15µM*,?,.
CCc1noc(C)c1C(=O)NNC(=O)c1ccccc1F,12%,-2%,?,-17%,3%,.
C=CCSc1nn2c(=O)c3ccccc3nc2s1,?,3.2µM*,?,13µM*,2.5µM*,?
CCN1C(=O)/C(=C/N2CCc3ccccc3C2)SC1=S,10%,?,?,24µM*,?,.
COc1ccc(Cc2nnc(NC(=O)Nc3cccc(OC)c3)s2)cc1,15%,-9%,12%,0%,2%,.
O=C(CNC(=O)c1ccc(Br)o1)NCc1ccc(Cl)cc1Cl,11%,-5%,12%,-14%,-4%,.
CN1/C(=C/c2cc[n+](C)c3ccccc23)C=Cc2ccccc21,-21%,-39%,1.3µM*,13µM*,-43%,-90%
CCOC(=O)C1CCN(CCC(=O)Nc2ccccc2OC)CC1,.,.,.,-3%,.,-2%
O=C(Nc1cccc(-c2nc3ccccc3s2)c1)c1ccc2c(c1)OCO2,1%,-2%,-12%,12µM*,14%,-4%
Cc1ccc(/C=N/NC(=O)c2ccccc2OCc2ccc(F)cc2)o1,2%,-4%,18µM*,?,0%,-24%
Cc1nnc(C)n1/N=C/c1cc2ccccc2nc1Cl,5%,-4%,4%,-3%,-1%,17%
Cc1ccc(OC(=O)N2CCOCC2)cc1,?,19%,?,?,16%,3%
CCN=C1S/C(=C\c2sccc2C)C(=O)N1CC,?,?,?,12µM*,?,24%
Cc1ccc(C(=O)Nc2cccc([N+](=O)[O-])c2)cc1S(=O)(=O)Nc1ccc(NC(=O)c2ccccc2)cc1,-7%,-8%,5.2µM*,0%,-1%,?
COc1ccccc1-c1cnnc(N/N=C/c2ccc(-c3cccc(Br)c3)o2)n1,-4%,0%,8.2µM*,-8%,-6%,-5%
CCCCN(C(=O)CSc1nnnn1C)c1c(N)n(Cc2ccccc2)c(=O)[nH]c1=O,0%,-4%,-10%,5%,-3%,.
COc1ccc(C(=O)Nc2ccc(S(=O)(=O)Nc3onc(C)c3C)cc2)cc1,3%,-6%,3%,21µM*,0%,3%
Cc1cc(N/N=C\c2ccccc2)nc(-c2ccccc2O)n1,-1%,22%,?,6µM*,22%,?
COc1ccc(C2(c3ccc(OC)cc3)NC(=O)N(CC(=O)NCC(C)c3ccccc3)C2=O)cc1 (centres undefined),-2%,-6%,-23%,2%,2%,.
Cc1ccc(Cn2c(C(=O)O)c(CNCc3ccc(OC(C)C)cc3)c3ccc(C)cc32)cc1,.,.,.,0%,.,.
N#Cc1c(NC(=O)CSc2ncn[nH]2)sc2c1CCCCC2,-14%,-25%,?,7.6µM*,-18%,-74%
Cc1cccc(/C=C(\C#N)C(=O)Nc2ccccn2)c1,2%,1%,9%,?,-1%,.
COc1ccc(-n2c(C)cc(C3=NNC(=NC4CC4)SC3)c2C)cc1,?,0%,?,5.4µM*,-2%,4µM*
